This note sets out measurements from PubChem BioAssay AID493033 (ICCB-Longwood Screening Facility, Harvard Medical School, 2011).

The structures appear in SMILES notation. Among all 100,000 compounds or so, about 930 (0.93%) were called active. No stated cut-off is given here; in the data, active means inhibition mostly above about 56% (no sharp cut-off); inactive means mostly below about 77%. Many of the other results were omitted from the sample, so actives are more common in it than they were.

This experiment deals with Salicylate synthase (Mycobacterium tuberculosis (strain CDC 1551 / Oshkosh)) (UniProt P9WFX0). The experiment is described as follows: MbtI salicylate synthase inhibitors, primary screen, biochemical, fluorescence intensity (AID 493033). Conditions: purified MbtI enzyme, fluorescence intensity read-out, stronger effect = higher value, concentration not given here.
Sequence of Salicylate synthase (Mycobacterium tuberculosis (strain CDC 1551 / Oshkosh)) (P9WFX0 whole entry, looked up): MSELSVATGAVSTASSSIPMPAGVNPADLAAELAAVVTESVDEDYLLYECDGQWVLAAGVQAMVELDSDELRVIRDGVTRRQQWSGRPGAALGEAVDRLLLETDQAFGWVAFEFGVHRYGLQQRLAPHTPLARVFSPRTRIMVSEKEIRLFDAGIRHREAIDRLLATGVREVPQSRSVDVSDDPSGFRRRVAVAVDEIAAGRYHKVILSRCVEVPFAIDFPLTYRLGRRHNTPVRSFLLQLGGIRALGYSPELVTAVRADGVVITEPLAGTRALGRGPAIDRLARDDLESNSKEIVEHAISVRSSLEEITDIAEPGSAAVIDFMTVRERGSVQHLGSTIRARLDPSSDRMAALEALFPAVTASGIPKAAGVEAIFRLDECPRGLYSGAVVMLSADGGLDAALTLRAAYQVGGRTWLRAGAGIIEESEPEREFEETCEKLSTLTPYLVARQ
For `CNCC(=O)Nc1ccc(OC)cc1`, the inhibition was -7.3% (inactive).

`CCOC(=O)c1c(N)sc2c1CC(C)(C)OC2`: the inhibition is 64.8% (inactive).

With `Cc1cc(C)nc(NNC(=S)Nc2ccc(S(=O)(=O)N3CCOCC3)cc2)n1`, the inhibition is 54.5% (inactive).

Consider `CCc1c(C)sc2nc(CC(=O)N3CCOCC3)[nH]c(=O)c12`, for which the inhibition was -33.3% (inactive).

Regarding `CSc1ncnc2sc(-c3ccccc3)cc12`, the inhibition is -44.5% (inactive).

In the case of `O=C(C1CCNCC1)N1CCCCC1`, the inhibition was 6.4% (inactive).

As to `O=C(NC1=NCCS1)c1ccccn1`, the inhibition was -4.65% (inactive).

As for `Cn1ncc2c(NCc3cccnc3)ncnc21`, the inhibition is 0.9% (inactive).

Regarding `O=C(O)CN1C(=O)/C(=C2/OC(=O)c3ccccc32)SC1=S`, the inhibition was 13.1% (inactive).

Turning to `CNC(=O)Cc1nnc(-c2ccc(C)cc2)o1`, the inhibition was -6.1% (inactive).

For `CC(O)CNc1nc2ccccc2n1CC(O)COCc1ccco1` (centres undefined), the inhibition is -2.1% (inactive).

As for `CC(C)CN1C(=O)C=CC1=O`, the inhibition is 80.8% (active).

As for `COc1cccc(C(=O)Nc2ccc(N3CCCC3)cc2)c1`, the inhibition is -7% (inactive).

For `CC(C)(C)c1ccc(CSc2nc3c(c(=O)[nH]2)CCC3)cc1`, the inhibition is 81.7% (active).

Take `CCn1cnc2cc(NCc3ccccn3)ccc21`: the inhibition was -5.05% (inactive).

As for `CC(C)Sc1n[nH]c(=S)n1N`, the inhibition is 98.2% (active).

On to `CCCCn1c2c(c(=O)n(C)c1=O)C(c1ccc(OC)cc1)C1=C(CCCC1=O)N2` (centres undefined), for which the inhibition was -21% (inactive).

Take `O=C(O)Cc1cn(-c2ccccc2)nc1-c1cccs1`: the inhibition is -32.5% (inactive).

Regarding `CC(=O)OC1=C(Sc2ccc(Cl)cc2)C(=O)CCC1`, the inhibition is 59.8% (active).

For `O=C(NCCCN1CCCC1)C1CCN(c2nc3ccccc3n3cccc23)CC1`, the inhibition was -7.35% (inactive).

For the compound `Cc1cc(N2CCN(c3ccccc3)CC2)n2c(nc3ccccc32)c1C#N`, the inhibition was 4.55% (inactive).

Turning to `O=C(C1=Cc2sc3c(c2CS1)CCCC3)N1CCCC1`, the inhibition was 98.8% (active).

As to `Cc1cc(C)n(C(=O)C2CC=CCC2C(=O)O)n1` (centres undefined), the inhibition is -7.4% (inactive).

Regarding `CCn1c(=O)cc(SCC(=O)NC2CCCCC2)c2ccccc21`, the inhibition was -8.85% (inactive).

Consider `COc1ccc(OC)c(NC(=O)CCN2CCC(C)CC2)c1`, for which the inhibition was -19.2% (inactive).

`COCCn1cnc2ccccc21`: the inhibition was -7.65% (inactive).

Regarding `Cc1noc(C)c1COc1ccc(C(=O)OCCN2C(=O)c3ccccc3C2=O)cc1`, the inhibition was -17.5% (inactive).

As to `C=C(C)CNC(=S)N1CCNCC1`, the inhibition was -14.4% (inactive).

In the case of `COC(=O)c1cc(Cl)cc(Cl)c1O`, the inhibition was -95.7% (inactive).

Regarding `COc1ccc(-c2nnc(SCC(=O)NC3CCCc4ccccc43)o2)cc1OC` (centres undefined), the inhibition is -3.65% (inactive).

With `CCc1nc2cccnc2n1-c1ccc(CC(=O)NCCN2CCOCC2)cc1`, the inhibition is 2.4% (inactive).

As for `CC(=O)Oc1ccc(N(C(C)=O)S(=O)(=O)c2ccc(Cl)cc2)cc1`, the inhibition is -0.9% (inactive).

`CCOC(=O)c1oc2ccccc2c1CN1c2cccc3cccc(c23)S1(=O)=O`: the inhibition is -5.65% (inactive).

For the compound `NC(=O)c1nnc(Cc2ccc(Cl)cc2)o1`, the inhibition is -6.1% (inactive).

As for `c1ccc(OCc2nc(-c3ccccn3)n[nH]2)cc1`, the inhibition was 4.2% (inactive).

With `COC(=O)c1ccc(CSCC(=O)Nc2ccc(C)c(C)c2)o1`, the inhibition was -3.9% (inactive).

As for `N#CSc1ccc(N2CCCCC2)cc1`, the inhibition is 21.2% (inactive).

Regarding `Cc1cc(C)nc(SCc2nnc(SCC(=O)N3c4ccccc4Sc4ccc(Cl)cc43)o2)n1`, the inhibition is -20.7% (inactive).

With `COc1ccccc1C(=O)CSc1cccc[n+]1[O-]`, the inhibition is -9.25% (inactive).

`CC(C(=O)N1CCOCC1)C1SC(=O)NC1=O` (centres undefined): the inhibition is -3.8% (inactive).

Regarding `S=c1ccc2ccccc2[nH]1`, the inhibition is 82.2% (active).

Take `Cc1ccc(NC(=S)Nc2ccc(C)cc2)cc1`: the inhibition is 56.7% (active).

With `O=C1c2ccccc2C(=O)N1CNc1ccccc1C1CC1`, the inhibition was -16.8% (inactive).

Take `N#Cc1c(-c2c(O)[nH]c3ccccc23)c2c(-c3ccncc3)[nH]nc2oc1=N`: the inhibition is -1.15% (inactive).

As for `O=C(CCn1c(=O)oc2ccccc21)Sc1ccc(C(F)(F)F)cc1`, the inhibition is 70.7% (active).

For the compound `COc1cc2c(cc1OC)C(c1cc3cc4c(cc3[nH]c1=O)OCO4)N(C(=O)C1CCC1)CC2` (centres undefined), the inhibition is 87.5% (inactive).

On to `Cc1ccc(Cl)cc1N1CCN(C(=O)/C=C/c2ccc(S(=O)(=O)NCc3ccco3)cc2)CC1`, for which the inhibition was 5.7% (inactive).

In the case of `c1ccc(C(N2CCOCC2)N2CCOCC2)cc1`, the inhibition was -2.5% (inactive).

In the case of `COc1ccc(-c2nc(CS(=O)(=O)c3ccc(F)cc3)no2)cc1OC`, the inhibition is -17% (inactive).

On to `COc1cc(NS(=O)(=O)c2cc(C)c(Cl)cc2C)c(C(=O)O)cc1OC`, for which the inhibition was -26.2% (inactive).

As to `N#C/C(=N\Nc1ccccc1)C(=O)C1CC1`, the inhibition was 97% (active).

Consider `NCCCN1Cc2ccccc2C1`, for which the inhibition was 1.3% (inactive).

Turning to `N#C/C(=C\c1cc2ccccc2nc1N1CCOCC1)C(=O)Nc1ccc2c(c1)OCCO2`, the inhibition was 12% (inactive).

In the case of `CC1(C)CC(=O)C(Sc2ccc(Cl)cc2)=C(N2CCOCC2)C1`, the inhibition is 4.9% (inactive).

On to `CCCN(CC1CC1)Cn1c(=S)sc2ccccc21`, for which the inhibition is 65.8% (active).

With `Cc1cccc(NC(=O)CCn2c(=O)oc3ccccc32)c1`, the inhibition is 3% (inactive).

`CCCCS(=O)(=O)N(O)c1ccc(Cl)cc1`: the inhibition was 84.8% (active).

Take `COc1cccc(CN(C)C(=O)/C=C/c2ccco2)c1OC`: the inhibition was 9.5% (inactive).

On to `COCCNc1oc(COc2ccc(Br)cc2)nc1C#N`, for which the inhibition is -15% (inactive).

As for `COc1ccc(C2Nn3c(C)nnc3SC2C(=O)N2CCCC2)cc1` (centres undefined), the inhibition was -6.35% (inactive).

For `O=C(CSc1nccn1-c1ccc(F)cc1)Nc1ccccc1`, the inhibition was 9.1% (inactive).

Regarding `COC(=O)c1cccc(NC(=O)CCCN2C(=O)c3ccccc3C2=O)c1`, the inhibition is -11.5% (inactive).

Consider `CC1CCCCC1NC(=O)COc1ccc(C#N)cc1` (centres undefined), for which the inhibition is -7.1% (inactive).

For the compound `Cc1nn2c(=O)/c(=C/c3ccccc3)sc2nc1=O`, the inhibition is -1.65% (inactive).

The term inhibition denotes the change of the read-out against control, counted positive when it falls.
